Assay outcomes (PubChem)
KCNQ2 block: KCNQ2 (rat) channel inhibition; CHO-K1 KCNQ2, FluxOR thallium flux, 20 min; active compounds read low; B-score at 10 µM; O88943; 310,000 tested, 1.1% active;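 active = fluorescence ratio B-score at most minus 3 library SDs, with starting brightness B-score within 2 library SDs, cut at about -5.5 in these data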
Target sequence (O88943 whole entry, looked up): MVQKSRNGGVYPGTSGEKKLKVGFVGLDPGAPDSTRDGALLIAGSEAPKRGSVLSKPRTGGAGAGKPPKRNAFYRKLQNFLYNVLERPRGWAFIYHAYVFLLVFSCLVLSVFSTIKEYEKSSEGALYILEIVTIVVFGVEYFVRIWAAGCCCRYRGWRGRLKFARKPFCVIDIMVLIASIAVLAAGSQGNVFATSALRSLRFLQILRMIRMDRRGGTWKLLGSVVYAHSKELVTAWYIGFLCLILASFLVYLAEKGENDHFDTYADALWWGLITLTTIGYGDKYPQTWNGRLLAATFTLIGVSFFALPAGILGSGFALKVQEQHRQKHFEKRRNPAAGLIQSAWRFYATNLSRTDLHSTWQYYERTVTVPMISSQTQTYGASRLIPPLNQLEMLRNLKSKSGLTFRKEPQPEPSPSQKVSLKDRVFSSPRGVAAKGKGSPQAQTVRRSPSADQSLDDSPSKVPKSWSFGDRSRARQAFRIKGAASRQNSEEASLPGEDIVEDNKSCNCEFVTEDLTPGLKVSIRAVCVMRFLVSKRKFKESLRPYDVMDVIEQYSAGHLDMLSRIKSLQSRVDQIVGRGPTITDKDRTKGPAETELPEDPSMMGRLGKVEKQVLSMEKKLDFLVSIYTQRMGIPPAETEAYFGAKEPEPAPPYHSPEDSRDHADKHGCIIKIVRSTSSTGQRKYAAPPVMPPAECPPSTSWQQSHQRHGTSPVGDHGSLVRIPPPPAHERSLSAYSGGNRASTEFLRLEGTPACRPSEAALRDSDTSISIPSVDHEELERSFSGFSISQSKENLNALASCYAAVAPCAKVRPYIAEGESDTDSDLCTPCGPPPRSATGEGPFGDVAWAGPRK
KCNQ2 enhance: potentiators of rat KCNQ2 potassium channel; O88943; CHO-K1 KCNQ2, FluxOR thallium flux fluorescence; active compounds read high; B-score at 10 µM; 310,000 tested, 0.54% active; AID 2239;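 active = fluorescence ratio B-score at least 3 SD of library B-scores, with initial fluorescence B-score within 3 of them, cut at about 5.3 in these data; same plate scores as AID 2156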;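 note: B-score of peak minus minimum over baseline fluorescence ratio after K+ and Tl+ stimulus; positive B-score means potentiation of KCNQ2 with more thallium influx and brighter signal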
Kir21 conf inh: confirmation of mouse Kir2.1 potassium channel inhibitors; shares compounds with KCNQ2 enhance; Kir2.1-expressing cells, FluxOR thallium flux fluorescence; active compounds read low; Tl flux remaining, % of negative control (active compounds read low), % at 10 µM; 2,300 tested, 41% active; AID 2032;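 active = Primary-screen hit whose thallium flux fell at least 3 control SD below untreated wells in both duplicates, with normal baseline fluorescence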;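 note: 0% = blank wells without stimulus and 100% = stimulated no-compound controls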
HEK293 Tl flux: counter-screen for Kir2.1 inhibitors: effect in parental HEK293 cells; 2,300 tested, 19% active; shares compounds with KCNQ2 enhance; FluxOR thallium flux fluorescence; 0% = unstimulated blank wells; AID 2105; FluxOR signal as % of negative control (100 = no effect), % at 10 µM;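 active = dye signal at least 3 control SD above or below untreated wells in both duplicates, raw fluorescence within 3, either direction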;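 note: percent is based on the flux ratio of peak minus minimum fluorescence over baseline F0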
CHO-K1 Tl ctr: alters thallium flux in parental CHO-K1 cells, KCNQ2 counter-screen; shares compounds with KCNQ2 enhance; 1,200 tested, 43% active; FluxOR thallium flux fluorescence; zero = vehicle mean+3SD, 100% = vehicle-minus-blank window; activity increase over 3SD of controls, % at 10 µM;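 active = signal rise of at least 3 SD above the untreated control mean, in both duplicate wells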;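 note: counter screen of KCNQ2 potentiator hits so any rise reflects channel-independent effects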
KCNQ1 sel pot: human KCNQ1 counter-target activity of KCNQ2 potentiators. shares compounds with KCNQ2 enhance. CHO KCNQ1 stable, FluxOR thallium flux fluorescence; beyond 3SD, as % of vehicle-control signal. activation over 3SD threshold, % at 10 µM. 1,200 tested, 28% active. AID 2283;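 active = fluorescence ratio rise of at least 3 SD of vehicle wells above their mean, in both replicate wells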;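 note: 0% = vehicle mean plus 3 SD and 100% = vehicle minus unstimulated blank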
KCNQ2 pot confirm: rat KCNQ2 channel potentiator confirmation | CHO-KCNQ2 cells, FluxOR thallium flux fluorescence | 1,200 tested, 68% active | shares compounds with KCNQ2 enhance | potentiation, less the hit threshold, % at 10 µM;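 active = fluorescence ratio rising 3 SD or more over the vehicle control mean in both replicates, plus primary screen hit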;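 note: peak minus minimum thallium fluorescence divided by baseline after K/Tl stimulus; 0% = vehicle mean plus 3 SD and 100% = vehicle minus unstimulated blank difference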
Kir21 spec: tests whether KCNQ2 potentiators also affect mouse Kir2.1; shares compounds with KCNQ2 enhance; HEK293 Kir2.1, FluxOR thallium flux fluorescence; activity over 3SD threshold, % at 10 µM; 1,200 tested, 2% active;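 active = fluorescence ratio rise of at least 3 SD above the vehicle-control mean, seen in both replicates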;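 note: 0% = vehicle mean plus 3 SD and 100% = vehicle minus no-stimulus blank window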
KCNQ2 W236L pot: KCNQ2 potentiators acting on retigabine-insensitive rat KCNQ2 W236L mutant; shares compounds with KCNQ2 enhance; CHO KCNQ2-W236L, automated patch clamp current; current increase over 3SD of negative controls (%), active compounds read high, % at 25 µM; 940 tested, 10% active;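 active = current increase at least 3 SD of the untreated controls above them in both duplicate recordings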
Starred values were filed as active, the others as inactive; i = inactive; · = no result shown; ! = not active in a repeat. This is a sample that favours compounds with a hit; in the whole collection about 1.6% have one here.

SMILES | KCNQ2 block | KCNQ2 enhance | Kir21 conf inh | HEK293 Tl flux | CHO-K1 Tl ctr | KCNQ1 sel pot | KCNQ2 pot confirm | Kir21 spec | others
COc1ccc(CNC(=O)C2Cc3cc(S(=O)(=O)N4CCCC4)ccc3N2C(C)=O)c(OC)c1 (stereo not given) | i | 0.64 | · | · | · | · | · | ·
O=C1NC(c2ccccc2)=C(c2ccc3ccccc3n2)C(c2ccccc2)N1 (stereo not given) | i | · | · | · | · | · | · | ·
CCc1nccn1CCC(=O)NC1CC(C)(C)Cc2c1cnn2-c1cccc(F)c1 (stereo not given) | i | 0.59 | · | · | · | · | · | ·
Cc1ccc(Cc2cnc(N3C(=N)SC(C)C3=O)s2)cc1 (stereo not given) | i | 0.46 | · | · | · | · | · | ·
CCOc1ccccc1C(=O)OCC(=O)Nc1nnc(-c2ccccc2)o1 | i | 5.47* | i | 145.0%* | 23.3* | -5.5 | 13.9* | -17.0 | KCNQ2 W236L pot=i
O=C(CC12CC3CC(CC(C3)C1)C2)Nc1cccc2ncccc12 | i | 11.1* | i | i | -17.0 | -15.5 | 45.0* | -27.9 | KCNQ2 W236L pot=i
CCOC(=O)c1ccc(N2C(=O)C(C)=C(C)C2=O)cc1 | i | · | · | · | · | · | · | ·
CC(C#N)Sc1ncnc2sc(-c3ccccc3)cc12 (stereo not given) | i | 0.9 | · | · | · | · | · | ·
CCc1nc2oc3ccc(C)cc3c(=O)c2cc1C(=O)OC | i | · | · | · | · | · | · | ·
Nc1nc(SCC(=O)Nc2ccccc2Sc2ccc(Cl)cc2)n[nH]1 | i | 6.21* | i | i | 23.1* | -17.7 | 9.1* | -53.2 | KCNQ2 W236L pot=i
COc1ccc(C)cc1NC(=O)NNC(=O)C1CCC(C(C)(C)C)CC1 (stereo not given) | i | 10.7* | i | i | -8.4 | -15.7 | 31.4* | -23.9 | KCNQ2 W236L pot=i
CCn1c(=O)c2cc(C(=O)N(C)c3ccc(OC)cc3OC)sc2c2ccccc21 | i | · | · | · | · | · | · | ·
CCS(=O)(=O)N1CCC(NC(=O)C(Cc2cc(OC)ccc2OC)NC(C)=O)CC1 (stereo not given) | i | 0.68 | i | i | · | · | · | ·
COc1ccccc1N1CCN(C(=O)CSc2nc(C)c(Cc3ccccc3)c(=O)[nH]2)CC1 | i | 9.15* | i | i | -12.8 | -16.7 | 28.7* | -27.0 | KCNQ2 W236L pot=i
Cc1nn(CC(=O)N2CCN(c3ccccc3)CC2)c(=O)c2cccn12 | i | 0.94 | · | · | · | · | · | ·
COCC(C)NC(=O)c1cc2c(ccc3ccccc32)oc1=O (stereo not given) | i | 0.13 | · | · | · | · | · | ·
CCCCCCOC(=O)C[N+](C)(C)CCOC1CC2CCC1(C)C2(C)C (stereo not given) | i | · | 24.5%* | i | · | · | · | ·
CC1(C)C(=O)OC(C(=O)c2ccccc2)C(C)(C)C1=O (stereo not given) | i | · | · | · | · | · | · | ·
c1ccc(-c2ccccc2OCCN2CCCC2)cc1 | i | · | · | · | · | · | · | ·
Cc1cc(N2CCCCC2)nc(NCc2ccccc2)n1 | i | 1.24 | 48.5%* | i | · | · | · | ·
CCOC(=O)c1c(NC(=O)OC)sc2c1CCC2 | i | 0.81 | · | · | · | · | · | ·
CC1=NNC(=O)C1CC(=O)N/N=C/C=C/c1ccccc1 (stereo not given) | i | 8.79* | i | i | -9.5 | -20.7 | -14.5 | -36.9
COc1cccc(CNC(=O)C2CCN(S(=O)(=O)c3ccc(Br)s3)CC2)c1 | i | 7.31* | i | i | -4.6 | -23.1 | 9.6* | -48.2 | KCNQ2 W236L pot=i
Cc1ccc(C(=O)Nc2ccc(F)cc2)cc1NC1=NC2CS(=O)(=O)CC2S1 (stereo not given) | i | · | · | · | · | · | · | ·
CSc1ccc2c(c1)N(CCC1CCCCN1C)c1ccccc1S2 (stereo not given) | -5.82* | -5.82 | 23.0%* | i | · | · | · | ·
SMILES | KCNQ2 block | KCNQ2 enhance | Kir21 conf inh | HEK293 Tl flux | CHO-K1 Tl ctr | KCNQ1 sel pot | KCNQ2 pot confirm | Kir21 spec | others
COC(=O)C(Cc1ccc(OC(=O)c2ccccc2Cl)cc1)N1Cc2ccccc2C1=O (stereo not given) | i | · | · | · | · | · | · | ·
Cc1ccc(NC(=O)C(Cc2ccccc2)n2cccc2)cc1 (stereo not given) | i | · | · | · | · | · | · | ·
COc1cccc(OCC(O)CN(CCO)Cc2ccccc2)c1 (stereo not given) | i | · | · | · | · | · | · | ·
CC(C)(C)c1ccc(/C=C2\SC(=O)N(CCNC(=O)c3cccc(S(=O)(=O)N4CCOCC4)c3)C2=O)cc1 | i | 1.39 | · | · | · | · | · | ·
Cc1ccc2c(c1)C1CN(C)CCC1N2C(=O)COc1ccc(N(C)C(=O)C(C)(C)C)cc1 (stereo not given) | i | · | · | · | · | · | · | ·
CC1CC(C)C[N+](=C2C=C(N3CCCC3)CC(C)(C)C2)C1 (stereo not given) | i | · | i | i | · | · | · | ·
CCN1CCN(CCNC(=O)c2ccc(CS(=O)c3ccc(Cl)cc3)o2)CC1 (stereo not given) | i | 1.16 | · | · | · | · | · | ·
O=C(CSc1nc(-c2ccco2)cc(C(F)(F)F)n1)N1CCN(Cc2ccccc2)CC1 | i | 23.5* | i | i | 81.1* | -3.2 | 41.9* | -46.8 | KCNQ2 W236L pot=i
CCc1nc(C)cn1S(=O)(=O)c1cc(C)c(OC)cc1C | i | 1.58 | · | · | · | · | · | ·
CC(NC(=O)c1ccc(NC2=NC3CS(=O)(=O)CC3S2)cc1)c1ccccc1 (stereo not given) | i | · | · | · | · | · | · | ·
CS(=O)(=O)c1nc(-c2cccs2)cc(C(F)(F)F)n1 | -5.92* | -5.92 | 70.5%* | 70.0%* | · | · | · | ·
NC(=O)c1cccnc1Oc1ccc(Cl)cc1 | i | · | · | · | · | · | · | ·
Cc1nc2scc(-c3ccccc3)c2c(=O)n1N=C1C=CC(=O)C=C1 | i | · | 62.0%* | 51.0%* | · | · | · | ·
COc1ccc(OCC(=O)NNC(=O)c2ccc3c(=O)n4c(nc3c2)CCC4)cc1 | i | 1.99 | · | · | · | · | · | ·
Cc1occc1-c1nnc(SCC(=O)Nc2ccccc2-c2ccccc2)n1C | i | 0.05 | · | · | · | · | · | ·
COc1ccc(NC(=S)NC(=O)c2csnn2)cc1 | i | 10.7* | i | 242.5%* | 21.2* | -10.5 | 29.9* | -19.2 | KCNQ2 W236L pot=i
CC(C)CNC(=O)c1ccccc1NC(=O)CN(c1ccccc1)S(=O)(=O)N(C)C | i | · | · | · | · | · | · | ·
COc1ccccc1N1CCN(C(=O)CSc2nc(-c3ccccc3)cc(=O)[nH]2)CC1 | i | · | · | · | · | · | · | ·
CC(C)[C@H](NC(=O)NC1CCCc2ccccc21)C(=O)O (stereo not given in full) | i | · | · | · | · | · | · | ·
CCOc1ccc(N(C)S(=O)(=O)c2ccc(C)c(C(=O)OCC(=O)c3c[nH]c4ccccc34)c2)cc1 | i | 1.63 | · | · | · | · | · | ·
Cc1ccc(CS(=O)(=O)c2ncc(Cl)c(C(=O)Nc3nnc(C(C)C)s3)n2)cc1 | i | 15.8* | i | 181.5%* | -0.3 | -12.8 | 102.1* | -46.4 | KCNQ2 W236L pot=77.3%*
O=C(NC12CC3CC(CC(C3)C1)C2)c1ccccc1 | i | · | · | · | · | · | · | ·
CC1CCc2c(sc(NC(=O)/C=C/c3cccs3)c2C(=O)O)C1 (stereo not given) | i | 4.42 | · | · | · | · | · | ·
Cc1cccc(C)c1OCC(O)CN1CCc2ccccc2C1 (stereo not given) | i | · | · | · | · | · | · | ·
O=c1c2c3c(sc2nc(NCCOCCO)n1Cc1ccco1)CCCCC3 | i | 5.57* | i | i | -7.3 | 37.8* | -11.1 | -38.1 | KCNQ2 W236L pot=6.1%*
